This passage reports outcome and AC50 results from PubChem BioAssay (EPA / NIEHS).

Calls of active or inactive are those of the source. Rule for the calls: active = hit-call score of the fitted dose curve at least 0.9, where 1 is the maximum; inactive = score below 0.9.

Sequence of Heat shock factor protein 1 (Homo sapiens) (Q00613 whole entry, looked up): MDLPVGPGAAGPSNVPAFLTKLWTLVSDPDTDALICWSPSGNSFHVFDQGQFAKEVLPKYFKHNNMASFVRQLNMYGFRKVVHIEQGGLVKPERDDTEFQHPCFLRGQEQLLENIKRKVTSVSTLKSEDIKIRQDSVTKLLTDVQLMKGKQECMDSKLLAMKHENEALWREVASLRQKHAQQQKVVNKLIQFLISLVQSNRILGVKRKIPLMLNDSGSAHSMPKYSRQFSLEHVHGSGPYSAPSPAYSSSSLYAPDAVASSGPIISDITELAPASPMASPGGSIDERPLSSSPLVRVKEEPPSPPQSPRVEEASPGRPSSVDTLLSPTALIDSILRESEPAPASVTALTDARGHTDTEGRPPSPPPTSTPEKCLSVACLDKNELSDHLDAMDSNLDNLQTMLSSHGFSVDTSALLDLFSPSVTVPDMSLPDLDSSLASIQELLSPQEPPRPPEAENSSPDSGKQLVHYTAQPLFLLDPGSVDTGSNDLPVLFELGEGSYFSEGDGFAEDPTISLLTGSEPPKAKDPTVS

In one experiment the target is Heat shock factor protein 1 (Homo sapiens) (UniProt Q00613). The experiment is described as follows: ATG_HSE_CIS: Attagene CIS-FACTORIAL HepG2 Assay for human Heat Shock Transcription Factor 1 (HSE) (AID 2282953). The following applies: HepG2 HSE cis-reporter, Attagene RNA transcription; actives raise or lower the signal. An outline of the steps:
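Endogenous transcription factor activity in transiently transfected HepG2, read as reporter mRNA by RT-PCR with fluorescent capillary electrophoresis after 24 h. Gain or loss of signal fitted versus DMSO baseline.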
As for `CCCCCCCCCCCCCCCCCC(=O)O`, the call was inactive. Still for that read-out and setting: the value for `CCCCCCCCCCCC(=O)OC` was “inactive”.

In the case of `O=C(N[C@@H](Cc1ccccc1)[C@@H](O)C(=O)N1C[C@@H](O)[C@@H](O)C1)c1cc2cc(Cl)ccc2[nH]1`, the compound was classed as inactive. On the same count and under the same terms, the value for `CCCCCCCC=O` was “inactive”.

Test system in another experiment: not listed separately
As to the kind of experiment: ATG_MRE_CIS: Attagene CIS-FACTORIAL HepG2 Assay for human Metal Responsive Element (MRE) (AID 2282954). The conditions noted are these: HepG2 MRE cis-reporter transcription, Attagene multiplex; actives raise or lower the signal. The gist of the method:
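After a 24 h chemical exposure, transiently transfected HepG2 cells yield RNA whose reporter sequences are amplified, FAM-labelled and sized by capillary electrophoresis. Curves are fitted bidirectionally relative to DMSO.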
`Nc1ccc2c(c1)C(=O)c1ccccc1C2=O`: the result was inactive. Still for that read-out and setting: the value for `CC(=O)C(C)=CC1C(C)=CCCC1(C)C` (centres undefined) was “inactive”. Same read-out and setting: to `CCCCCCC(=O)OCC` belongs “inactive”. Still for that read-out and setting: the value for `CCCCN(CCCC)CCCC` was “inactive”; that for `Cc1nc(C)nc(N2C[C@@H](C)N(c3ccnc([C@@H](C)O)n3)[C@@H](C)C2)n1` was “inactive”. As to `CC(=O)OCCOCCOCCOC(C)=O`, the call was inactive. Regarding `CCOC(=O)CCC(=O)OCC`, the call was inactive.

For the compound `CC(=O)Oc1ccccc1C(=O)O`, the result was inactive. Same read-out and setting: to `CC(=O)OC/C=C(\C)CCC=C(C)C` belongs “inactive”; to `CC(C)c1ccc(C(=O)N=C(N)N)cc1S(C)(=O)=O`, “inactive”; to `Cc1ccc(Cl)cc1`, “inactive”.

As to `C[Si]1(C)O[Si](C)(C)O[Si](C)(C)O[Si](C)(C)O1`, the compound was called inactive.

Regarding `C=CCc1ccc(O)c(OC)c1`, the result was inactive.

What is called AC50 is the midpoint of the concentration-response curve, whichever way the signal moves. `COc1cccc2c1C(=O)c1c(O)c3c(c(O)c1C2=O)C[C@@](O)(C(=O)CO)C[C@@H]3O[C@H]1C[C@H](N)[C@H](O)[C@H](C)O1`: the half-maximal activity concentration (AC50) is 1.66 µM (active). With `Cc1cccc(C)c1O`, the call was inactive. On to `CCCCCC(=O)O`, for which the compound was called inactive. Regarding `Oc1ccc2ccccc2c1N=Nc1ccccc1`, the half-maximal activity concentration (AC50) was 2.47 µM (active). As for `NS(=O)(=O)c1cc2c(cc1Cl)NCNS2(=O)=O`, the compound was classed as inactive. The same measure, in the same setting: the value for `Cc1ccccc1Cl` was “inactive”; that for `COc1ccc2c(c1)c(CC(=O)O)c(C)n2C(=O)c1ccc(Cl)cc1` was “inactive”. On the same count and under the same terms, to `Cc1cccc(Nc2cc(Cl)nc(SCC(=O)O)n2)c1C` belongs “inactive”; to `CCOC(=O)C(C)(C)Oc1ccc(Cl)cc1`, “inactive”; to `CCCCOC(=O)CCCCCCCCC(=O)OCCCC`, “inactive”. Take `CCc1c(C(=O)NN2CCCCC2)nn(-c2ccc(Cl)cc2Cl)c1-c1ccc(Br)cc1`: the AC50 was 4.76 µM (active). As for `Oc1ccc2c(c1)OC[C@@H](N1CCC(O)(c3ccc(F)cc3)CC1)[C@H]2O`, the AC50 is 57.2 µM (active). With `O=C(O)CCCCC(=O)O`, the result was inactive.

Take `CCCCCCCCCCCCCCCCCC(=O)O`: the outcome was inactive.

With `CCCCCCCCCCCC(=O)OC`, the compound was called inactive.

In the case of `O=C(N[C@@H](Cc1ccccc1)[C@@H](O)C(=O)N1C[C@@H](O)[C@@H](O)C1)c1cc2cc(Cl)ccc2[nH]1`, the AC50 was 100 µM (active). For the compound `CCCCCCCC=O`, the outcome was inactive.
